# Sampled rows, rich in hits. Any-hit rate of the full collection: about 5.7%.
# ssDAF-12 act: activators of S. stercoralis DAF-12 nuclear receptor; HEK293 ssDAF-12/GRIP1 lit1-tk-luc reporter, luminescence; % of 3 µM dafachronic acid response; activation, % at 6.8 µM; 370,000 compounds, 1% hits;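 active = activation above the mean over all tested compounds plus 3 SD, cut at about 0.9% in these data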;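 also: 0% = DMSO-only wells and 100% = 3 µM delta7-dafachronic acid wells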
# hcDAF12 agonist: H. contortus DAF-12 activation, primary screen; HEK293 hcDAF-12 lit1-tk-luc reporter, luminescence; 0% DMSO, 100% Δ7-dafachronic acid; activation, % at 6.8 µM; 370,000 compounds, 1.4% hits;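 active = activation above the mean of all tested compounds plus 3 SD, cut at about 5.5% in these data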;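 also: 100% = response to 3 µM Δ7-dafachronic acid high control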
# DAX1 inh-1: inhibitors of DAX1 repression of SF-1 activated StAR promoter; HEK293T StAR-luciferase reporter, SF-1/DAX-1 repression relief; inhibition, % at 6.8 µM; AID 652010; 370,000 compounds, 1.1% hits;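 active = inhibition above the mean over all tested compounds plus 3 SD, cut at about 3.6% in these data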;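 also: 0% = DAX-1 cells with DMSO and 100% = cells lacking DAX-1 with DMSO; higher inhibition means more luminescence from relief of DAX-1 repression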
# AHR activator: activates the human aryl hydrocarbon receptor. AID 2796. P35869. 320,000 compounds, 2.5% hits. activation, % at 5 µM. AHR-responsive luciferase reporter cells, luminescence; in the data active = activation above about 47%;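 also: 0% = vehicle wells and 100% = reference agonist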
# Target sequence (P35869 whole entry, looked up): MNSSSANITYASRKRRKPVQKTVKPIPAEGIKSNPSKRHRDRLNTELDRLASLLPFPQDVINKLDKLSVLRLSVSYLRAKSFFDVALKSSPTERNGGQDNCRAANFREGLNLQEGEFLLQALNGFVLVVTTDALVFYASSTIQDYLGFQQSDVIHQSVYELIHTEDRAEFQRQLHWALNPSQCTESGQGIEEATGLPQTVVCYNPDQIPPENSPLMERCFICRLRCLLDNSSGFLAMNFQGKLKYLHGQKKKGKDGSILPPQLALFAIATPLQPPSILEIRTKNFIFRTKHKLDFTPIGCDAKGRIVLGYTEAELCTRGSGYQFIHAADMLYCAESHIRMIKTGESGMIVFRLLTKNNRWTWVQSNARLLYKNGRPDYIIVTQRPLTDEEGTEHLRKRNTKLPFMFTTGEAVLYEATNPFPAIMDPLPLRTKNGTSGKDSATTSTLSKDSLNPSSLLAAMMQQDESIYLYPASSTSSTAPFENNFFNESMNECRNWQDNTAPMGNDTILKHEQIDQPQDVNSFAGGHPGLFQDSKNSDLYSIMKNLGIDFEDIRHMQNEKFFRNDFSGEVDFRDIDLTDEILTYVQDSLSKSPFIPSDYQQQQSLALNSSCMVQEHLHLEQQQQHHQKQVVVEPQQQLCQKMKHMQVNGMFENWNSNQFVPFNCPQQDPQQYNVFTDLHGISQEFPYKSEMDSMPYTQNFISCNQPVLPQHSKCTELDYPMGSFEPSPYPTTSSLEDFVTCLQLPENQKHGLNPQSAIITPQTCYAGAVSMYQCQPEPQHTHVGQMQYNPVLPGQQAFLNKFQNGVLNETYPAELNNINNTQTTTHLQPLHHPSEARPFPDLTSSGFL
# hgDAF-12 ag: agonists of H. glycines DAF-12 nuclear receptor; HEK293 GAL4-hgDAF12 UAS-luciferase reporter, agonist luminescence; normalized to butyrate control; activation, % at 6.8 µM; 370,000 compounds, 1.8% hits; AID 687014;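 active = activation above a cutoff set at the mean of all screened compounds plus 3 SD, cut at about 10% in these data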;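 also: 0% = DMSO wells and 100% = sodium butyrate wells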
# DAX1 inh-2: inhibits human nuclear receptor DAX1. AID 504766. inhibition, % at 6.75 µM. HEK293 Gal4-DAX1 luciferase reporter, luminescence. 340,000 compounds, 0.99% hits;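 active = inhibition above the mean over all tested compounds plus 3 SD, cut at about 4.2% in these data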;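 also: 0% = DAX1-transfected cells with DMSO and 100% = empty-vector control cells with DMSO; inhibition shows as a rise in luminescence from relieved DAX1 repression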
# LXRb hcDAF ctr: LXR-beta agonism as hcDAF-12 counter-screen. shares compounds with hcDAF12 agonist. HEK293 Gal4-LXR tk-luc reporter, luminescence, 24 h; normalized: DMSO 0%, positive control 100%. activation, % at 6.8 µM. 3,400 tested, under 10 active;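 active = mean percent activation of the reporter above a cutoff set as the average over tested compounds plus their standard deviation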
# hcDAF12 conf: confirmation of H. contortus DAF-12 agonists. shares compounds with hcDAF12 agonist. HEK293 hcDAF-12 lit1-tk-luc reporter, luminescence; % of Δ7-dafachronic acid response. activation, % at 6.8 µM. 3,400 compounds, 61% hits. AID 743032;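 active = mean activation across triplicate tests above the threshold derived from the earlier primary screen, cut at about 5.5% in these data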;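 also: 0% = DMSO only wells and 100% = 3 µM Δ7-dafachronic acid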
# Active calls of the source: *; . = no result shown.
SMILES,ssDAF-12 act,hcDAF12 agonist,DAX1 inh-1,AHR activator,hgDAF-12 ag,DAX1 inh-2,LXRb hcDAF ctr,hcDAF12 conf
O=C1NCCCC1C(=O)N/N=C/c1ccccc1[N+](=O)[O-] (stereo not given),-1,1,0,2,0,2,.,.
COc1cccc(CNC(=S)Nc2cc(C)ccc2C)c1,-2,0,0,0,-1,1,.,.
CSc1ccccc1OCc1cc(C(=O)NC2CCc3ccccc32)no1 (stereo not given),-1,7.6*,-1,12,0,0,0,2
O=C(NCc1ccccc1)C(c1cc2ccccc2o1)n1c(=O)c(-c2cc3ccccc3[nH]2)nc2ccccc21 (stereo not given),1.8*,9.2*,3,.,6,.,0,7.0*
O=S(=O)(O)c1ccc(N2N=C(c3ccccc3)CC2c2ccccc2)cc1 (stereo not given),0,7.4*,0,-1,4,1,0,1
COc1ccc(OCc2cc(C(=O)NC3CCOC(C)(C)C3)no2)c2ccccc12 (stereo not given),2.1*,7.9*,4.1*,67*,6,3,0,8.0*
O=C(CNC(=O)Cc1ccccc1)N=Nc1c(O)[nH]c2ccccc12,0,1,0,9,2,0,.,.
COc1ccc(C(=O)/C=C(\C)Nc2ccc3c(c2)OCO3)cc1,0,7.2*,0,15,7,0,1,5
C[n+]1cccc(C(=O)NNC(=O)C23CC4CC(CC(C4)C2)C3)c1,-1,-2,0,-1,0,0,.,.
CCCCOc1ccccc1NC(=O)c1ccc(=O)[nH]c1,-1,0,-1,1,2,-2,.,.
CNc1ccccc(-c2ccc3ccccc3n2)c1=O,0,7.0*,0,50*,3,0,1,7.2*
O=C(/C=C/c1cnc2ccccc2n1)NC12CC3CC(CC(C3)C1)C2,0,11*,3,2,7,1,2,10*
O=C(NCc1ccccc1Cl)c1ccc2ccccc2n1,1.1*,7.7*,0,20,11*,0,1,9.1*
CN(C)/C=N/c1nc2nccc(-c3ccc(F)cc3)n2n1,-1,-1,0,2,2,1,.,.
O=C(O)c1ccccc1NC(=O)C1CCN(S(=O)(=O)c2cccc3nsnc23)CC1,-1,1,0,1,1,0,.,.
Cc1cccnc1NC(=O)c1cccc(S(=O)(=O)N2CCCC2)c1,0,7.0*,0,11,-2,1,0,5
COc1cc(C(C[N+](=O)[O-])c2c(C)[nH]c3ccccc23)cc(OC)c1OC (stereo not given),0,2,0,16,-1,0,.,.
CCOc1ccc(-n2c(COc3ccc(Cl)cc3)nnc2SCC(=O)Nc2ccc(OCc3ccccc3)cc2)cc1,-1,-2,1,.,1,.,.,.
COc1cccc(/C=C/C(=O)OCC(=O)c2c[nH]c3ccccc23)c1OC,-1,0,-1,35,0,-2,.,.
C=CCn1c(SCC(=O)N2CCN(c3ccccc3)CC2)nc2c([nH]c3ccccc32)c1=O,0,9.4*,1,66*,2,3,0,4
COc1ccc(-c2nc(S(=O)(=O)c3ccccc3)c(NCCCN3CCOCC3)o2)cc1,-1,0,0,1,0,0,.,.
Clc1ccc2oc(-c3ccccn3)nc2c1,1.8*,7.6*,2,61*,10,2,1,9.0*
Cc1cc(C)cc(N=Cc2[nH]c3ccc(Br)c(Cl)c3c2O)c1,0,35*,-1,12,-3,-1,0,-1
O=C(N/N=C\c1cn(-c2ccccc2)nc1-c1ccccc1)c1ccc(Br)o1,0,9.4*,-1,8,5,-1,0,4
c1ccc(NC2=Nc3ccccc3CS2)cc1,0,7.2*,1,29,13*,1,1,7.5*
SMILES,ssDAF-12 act,hcDAF12 agonist,DAX1 inh-1,AHR activator,hgDAF-12 ag,DAX1 inh-2,LXRb hcDAF ctr,hcDAF12 conf
O=C(NCCSCc1ccco1)Nc1ccccc1,-1,9.8*,1,3,2,0,0,2
Cc1ccc(-c2nc3cccnc3s2)cc1NC(=O)c1ccco1,0,13*,2,42,9,1,0,4
C/C(=N\N=C(/N)c1nonc1N)c1ccc2c(c1)OCO2,0,7.1*,4,6,11*,1,2,5
CCS(=O)(=O)Nc1c(C(=O)O)[nH]c2ccccc12,0,7.6*,1,39,1,0,0,5
COc1ccc(C2=CCCCCC2)cc1OC,-1,1,3,.,6,2,.,.
Cc1c(CC(=O)N[C@H](C(=O)O)C(C)C)c(=O)oc2cc3c(cc12)CCC(C)(C)O3,0,6.9*,2,.,8,0,1,6.6*
Cc1ccc(C(=O)N(C)[C@H]2C[C@H]3c4[nH]c5c(-c6cccc(C)c6)cccc5c4CCN3C[C@H]2[C@H](C)O)cc1,-2,-4,0,.,2,.,.,.
COc1ccccc1-c1nnc(SCc2nc3ccccc3s2)n1C,1,8.6*,0,19,1,2,0,3
CCCCCNC(=O)C(=O)C1C(=O)Nc2ccccc21 (stereo not given),1,4,0,25,0,3,.,.
CC(C)[C@H](NC(=O)c1ccco1)C(=O)N1CCC[C@H]1C(=O)NCc1ccccc1,-1,3,2,.,0,.,.,.
O=C(CCN1C(=O)c2ccccc2C1=O)Nc1ccc(-c2nc3ccccc3s2)cc1,-1,2,2,32,3,1,.,.
COc1cccc(NC(=O)CN(C)C(=O)CCCc2nc3ccccc3s2)c1,-1,-2,0,-1,0,-1,.,.
O=C(Cn1cc(SCc2cccc(Cl)c2)c2ccccc21)N1CCOCC1,0,7.8*,1,14,6,1,0,3
COc1ccc(C(CNC(=O)C(C)(C)Oc2ccc(Cl)cc2)N2CCOCC2)cc1 (stereo not given),-1,-1,0,.,-1,1,.,.
CCC(=O)NNc1nc2c(F)cccc2s1,0,7.0*,0,16,5,4,0,4
COc1ccc(CN(C)C(C)C(=O)Nc2cccc3ccccc23)cc1 (stereo not given),-1,2,0,11,-1,0,.,.
Cc1ccccc1NC(=S)NCCc1ccccc1,-1,0,0,1,-1,0,.,.
CCOc1[nH]n(-c2ccccc2)c(=O)c1C=Nc1ccc(C(=O)OC)cc1,-1,7.6*,0,1,3,1,0,-1
